The values that follow come from PubChem BioAssay (EPA / NIEHS).

Results filed as inconclusive are left out. The source made the active and inactive calls. How the source made its calls: active means hit-call score of the fitted dose curve at least 0.9, where 1 is the maximum; inconclusive means response in the unintended direction; inactive means score below 0.9.

A short description of this test: Tanguay_ZF_120hpf_SNOU_legacy: (Legacy) Oregon State University Tanguay Lab 120 Hour Post-fertilization zebrafish Assay for Snout Malformation (AID 2283637). The method, then: Tanguay_ZF_120hpf_legacy is a whole embryo, multiplexed endpoint assay using zebrafish larvae exposed for 120 hours post fertilization on a 96-well plate.Tanguay_ZF_120hpf_SNOU_legacy is one of one assay component(s) measured or calculated from the Tanguay_ZF_120hpf_legacy assay. It is designed to make measurements of zebrafish development as detected with brightfield microscopy of developing zebrafish embryos.Data from the assay component Tanguay_ZF_120hpf_SNOU_legacy was analyzed into 1 assay endpoints. This assay endpoint, Tanguay_ZF_120hpf_SNOU_legacy, was analyzed in the positive analysis fitting direction relative to DMSO as the negative control and baseline of activity. Using a type of morphology reporter, gain-of-signal activity can be used to understand changes in developmentals as they relate to the whole embryo. To generalize the intended target to other relatable targets, this assay endpoint is annotated to the zebrafish development intended target family, where the subfamily is embryonic snout morphogenesis.
Zebrafish husbandry: Tropical 5D wild-type adult zebrafish were housed in at an approximate density of 1000 per 100 gallon tank at the Sinnhuber Aquatic Research Laboratory, Oregon State University, Corvallis, OR. Each tank was kept at standard laboratory conditions of 28C on a 14-h light/10-h dark photoperiod in fish water consisting of reverse osmosis water supplemented with a commercially available salt (Instant Ocean). Spawning funnels were placed into the tanks the night prior, and embryos were collected and staged. To increase bioavailability, the chorion was enzymatically removed using pronase (63.6mg/ml, >/= 3.5U/mg, Sigma-Aldrich: P5147) at 4 hours post fertilization (hpf) using a custom automated dechorionator.Chemical exposures: Six hpf dechorionated embryos were placed 1 embryo per well in a 96-well plate prefilled with 90 ul of EM using automated embryo placement systems (AEPS). Ten microliters of each row of dilution plate 2 was added to 2 exposure plates. The final DMSO concentration used was 0.64% (vol/vol). Thirty-two embryos were also exposed to 5uM trimethyltin chloride (positive control). Plates were sealed to prevent evaporation and foil covered to reduce light exposure and kept in a 28C incubator. Embryos were statically exposed until 120 hpf. At 24 hpf, embryos were assessed for photomotor response using a custom photomotor response analysis tool (PRAT) and for developmental toxicity endpoints (MO24: mortality at 24 hpf, DP: developmental progression, SM: spontaneous movement, and NC: notochord distortion). At 120 hpf, locomotor activity was measured using Viewpoint Zebralab and assessed for 18 endpoints. Zebrafish acquisition and analysis program (ZAAP), a custom program designed to inventory, acquire, and manage zebrafish data, was used to collect developmental endpoints as either present or absent (i.e., binary responses were recorded). If mortality occurred for an embryo (at either 24 or 120 hpf), the non-mortality endpoints were not measured.
In the case of `CCSC(=O)N(CC(C)C)CC(C)C`, the call was inactive. What is called AC50 is the concentration giving half of the maximal activity seen. With `CCCCOCCOCCOCc1cc2c(cc1CCC)OCO2`, the AC50 was 7.01 µM (active). As to `CCOC(=O)COc1cc(-n2ncc(C(F)(F)F)c(C)c2=O)c(F)cc1Cl`, the outcome was inactive.

In the case of `COc1c(Cl)ccc(Cl)c1C(=O)O`, the compound was classed as inactive.

Regarding `Oc1ccc(C(c2ccc(O)cc2)C(Cl)(Cl)Cl)cc1`, the AC50 is 138 µM (active). `CCC(C)OC(=O)N1CCCCC1CCO` (stereo not given): the call was inactive.

As to `N[C@@H](Cc1cc(I)c(Oc2ccc(O)c(I)c2)c(I)c1)C(=O)O`, the AC50 was 0.00111 µM (active). As to `CC(C)(C)[C@@H](O)[C@@H](Cc1ccc(Cl)cc1)n1cncn1`, the AC50 is 10.5 µM (active). As to `CCCCC(CC)COC(=O)c1ccccc1C(=O)O` (stereo not given), the call was inactive. In the case of `CCOC(=O)NCCOc1ccc(Oc2ccccc2)cc1`, the compound was classed as inactive. As for `OB(O)O`, the outcome was inactive. On the same count and under the same terms, the entry for `CCCN(CCC)c1c([N+](=O)[O-])cc(C(F)(F)F)c(N)c1[N+](=O)[O-]` is “inactive”; for `c1ccc2[nH]c(-c3cscn3)nc2c1` it is “inactive”; for `S=C([S-])NCCNC(=S)[S-].[Mn+2]` it is “inactive”. Take `CCCN(CCC)C(=O)SCC`: the result was inactive. As to `CC1(C)C(C=C(Cl)Cl)C1C(=O)OCc1cccc(Oc2ccccc2)c1` (stereo not given), the result was inactive. For `COC(=O)CSc1cc(N=c2sc(=O)n3n2CCCC3)c(F)cc1Cl`, the compound was classed as inactive. As for `CCCCC(CC)CN1C(=O)C2C3C=CC(C3)C2C1=O` (stereo not given), the compound was classed as inactive. The same measure, in the same setting: with `S=C(S)NCCNC(=S)S.[Mn+2].[S-]C([S-])=NCCN=C([S-])[S-].[Zn+2]` the entry was “inactive”; with `CCCCOC(=O)[C@@H](C)Oc1ccc(Oc2ccc(C(F)(F)F)cn2)cc1`, “inactive”.

For the compound `O=C(c1ccccc1)C1CCCCC1`, the compound was called inactive. Same read-out and setting: the entry for `C[C@]12C[C@H](O)[C@H]3[C@@H](CCC4=CC(=O)CC[C@@]43C)[C@@H]1CC[C@@H]2C(=O)CO` is “inactive”; for `CCCCOC(=O)C(C)Oc1ccc(Oc2ccc(C(F)(F)F)cn2)cc1` (stereo not given) it is “inactive”. The same measure, in the same setting: the entry for `N#CSCSc1nc2ccccc2s1` is “inactive”; for `CCNc1nc(N)nc(Cl)n1` it is “inactive”; for `CCOC(=O)C(C)Oc1ccc(Oc2nc3ccc(Cl)cc3o2)cc1` (stereo not given) it is “inactive”. As to `CC(=O)[C@H]1CC[C@H]2[C@@H]3CCC4=CC(=O)CC[C@]4(C)[C@H]3CC[C@]12C`, the call was inactive.

Consider `COCCO`, for which the outcome was inactive. Regarding `CCOC(=O)c1ccc(O)cc1`, the AC50 was 24.5 µM (active). For `CN(C)C(=O)Nc1ccc(Cl)c(Cl)c1`, the compound was classed as inactive. For `C=CCOC(Cn1ccnc1)c1ccc(Cl)cc1Cl` (stereo not given), the AC50 is 4.34 µM (active). Regarding `CSC(=O)c1cccc2nnsc12`, the result was inactive. Consider `O=C(Nc1ccc([N+](=O)[O-])cc1Cl)c1cc(Cl)ccc1O`, for which the compound was called inactive.

With `COC(=O)c1ccccc1C(=O)O`, the compound was classed as inactive. Consider `CCN(Cc1c(F)cccc1Cl)c1c([N+](=O)[O-])cc(C(F)(F)F)cc1[N+](=O)[O-]`, for which the result was inactive. As for `CC(C)CCCCCCc1ccc(O)cc1`, the call was inactive.

With `CCCCCOC(=O)COc1cc(N2C(=O)C3=C(CCCC3)C2=O)c(F)cc1Cl`, the compound was called inactive.

In the case of `c1ccc(Nc2ccccc2)cc1`, the AC50 was 36.6 µM (active).

Turning to `C[C@]12CC[C@@H]3c4ccc(O)cc4C[C@@H](CCCCCCCCCS(=O)CCCC(F)(F)C(F)(F)F)[C@H]3[C@@H]1CC[C@@H]2O` (stereo not given in full), the result was inactive. For the compound `C#CCOC(=O)[C@@H](C)Oc1ccc(Oc2ncc(Cl)cc2F)cc1`, the result was inactive.
